Test results reported in the supplement of paper PMC10105736.

tested on: sim; assay: MAPPIT interaction score (arbitrary units); higher = stronger binary interaction signal, active = hit call of the paper; settings: MAPPIT configuration: N-C; pair source set: Lit-BM-16;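 active = MAPPIT score above the 99th percentile of random reference set scores in the same batch; inactive = at or below it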
Method: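 MAPPIT in HEK293T cells: Drosophila bait and prey ORFs (from the FlyBi ORF collection) were co-transfected in quadruplicate, with two wells stimulated by erythropoietin. Interaction-dependent JAK-STAT activation was read out with a STAT-responsive firefly luciferase reporter. Positive calls use the 99th percentile of random reference set (RRS) scores within each batch […]. Batches Dvs01 and Dvs02 used the N-N configuration and Dvs04 the N-C configuration. Pairs come from FlyBi screens, CuraGen, DPiM, Finley Y2H, Lit-BM-16, Lit-BS-16 and RRS.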
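Further: HEK293T cells with Epo stimulation, STAT-responsive firefly luciferase reporter, fold induction versus unstimulated cells divided by the larger fold induction of two negative controls lacking either bait or prey.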

Chain of tgo (chain, as listed by the source): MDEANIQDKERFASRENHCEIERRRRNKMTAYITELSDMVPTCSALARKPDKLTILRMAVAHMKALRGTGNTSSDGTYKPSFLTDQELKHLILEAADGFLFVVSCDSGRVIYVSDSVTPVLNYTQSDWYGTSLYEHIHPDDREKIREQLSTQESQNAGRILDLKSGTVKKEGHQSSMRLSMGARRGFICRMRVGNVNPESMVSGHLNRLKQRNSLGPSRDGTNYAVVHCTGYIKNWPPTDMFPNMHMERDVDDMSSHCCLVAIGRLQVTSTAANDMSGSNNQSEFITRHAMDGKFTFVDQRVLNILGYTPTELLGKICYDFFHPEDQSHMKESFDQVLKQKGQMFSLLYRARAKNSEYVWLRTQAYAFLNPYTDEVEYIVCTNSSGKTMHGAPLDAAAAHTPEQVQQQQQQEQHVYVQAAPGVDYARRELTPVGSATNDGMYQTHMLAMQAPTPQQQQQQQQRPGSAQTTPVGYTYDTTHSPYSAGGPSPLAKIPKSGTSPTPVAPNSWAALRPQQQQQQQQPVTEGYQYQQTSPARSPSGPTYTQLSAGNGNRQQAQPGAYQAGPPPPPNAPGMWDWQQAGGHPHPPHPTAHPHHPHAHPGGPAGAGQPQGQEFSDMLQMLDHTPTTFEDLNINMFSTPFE

Row | Substance | MAPPIT interaction score
1 | tgo | 2.23 (inactive)

same assay, conditions: MAPPIT configuration: N-N; pair source set: Lit-BM-16

Row | Substance | MAPPIT interaction score
2 | tgo | 1.37 (inactive)
